Source: PubChem BioAssay (EPA / NIEHS)
“And” between values parts separate entries of the source, which are not always exact repeats. Equal entries are not always repeated. Inconclusive results are not listed. The source made the active and inactive calls. Rule for the calls, unless noted: active = hit-call score of the fitted dose curve at least 0.9, where 1 is the maximum; inconclusive = response in the unintended direction; inactive = score below 0.9.

Experiments:
[1] = read-out: glucuronosyltransferase (UGT1A1), UGT1A1 (gene 54658); assay: CLD_UGT1A1_48hr: CellzDirect (CLD) Gene Expression Assay for glucuronosyltransferase (UGT1A1) at 48 hours (AID 2283709);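 note: actives increase expression relative to DMSO so potency refers to induction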
Procedure, shortened: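 Human primary hepatocytes dosed daily for two days (0.2% DMSO vehicle), harvested at 48 h. UGT1A1 mRNA induction measured by quantitative nuclease protection assay with chemiluminescence; gain of signal versus DMSO; cytotoxicity flagged from morphology.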

[2] = Tanguay_ZF_120hpf_ActivityScore_legacy: (Legacy) Oregon State University Tanguay Lab 120 Hour Post-fertilization zebrafish Assay Score for Activity (AID 2283742);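 for AC50: static exposure from 6 hpf until 120 hpf at 28 °C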
Procedure, shortened: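 Tropical 5D wild-type zebrafish embryos, dechorionated with pronase at 4 hpf, were exposed singly from 6 hpf to 120 hpf statically at 28C in 0.64% DMSO. Malformations and mortality were scored as binary by brightfield, with the activity score combining 18 morphology components.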

[3] = STM_H9_OrnithineISnorm_perc: Stemina devTOX quickPredict H9 human embryonic stem cell (hESC)-based Assay for Ornithine (ORN) Metabolite Biomarker, Normalized (AID 2283712; active = hit-call score of the fitted dose curve at least 0.9, where 1 is the maximum; inactive = score below 0.9;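 note: ornithine released into spent medium during last day measured by mass spectrometry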)
Procedure, shortened: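 H9 human embryonic stem cells kept pluripotent receive test chemical over 72 h, refreshed daily by media exchange. Media from the closing 24 h is deproteinized and analysed by UPLC-HRMS on an amide column; ornithine signal is scaled to labelled standard and vehicle.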

[4] = STM_H9_CystineISnorm_perc: Stemina devTOX quickPredict H9 human embryonic stem cell (hESC)-based Assay for Cystine (CYSS) Metabolite Biomarker, Normalized (AID 2283713; active = hit-call score of the fitted dose curve at least 0.9, where 1 is the maximum; inactive = score below 0.9)
Procedure, shortened: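 H9 hESC, pluripotent; compound 72h, re-dosed q24h with medium change. Last-24h medium → 40% acetonitrile deproteinization → UPLC-HRMS. CYSS area / C13-CYSS standard, then % of 0.1% DMSO median.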

[5] = STM_H9_OrnCyssISnorm_ratio: Stemina devTOX quickPredict H9 human embryonic stem cell (hESC)-based Assay for Ornithine (ORN):Cystine (CYSS) Ratio (AID 2283714)
Procedure, shortened: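 Undifferentiated H9 hESCs were exposed to compound for 72h with media and chemical replaced every 24h. Final 24-h conditioned media were deproteinized and analysed by UPLC-HRMS. ORN and CYSS peak areas were normalized to C13 internal standards and the ratio taken versus 0.1% DMSO.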

[6] = tested on: Thyroperoxidase (TPO), gene 445522; assay: CCTE_Simmons_GUA_TPO: CCTE's Guaiacol Assay for Thyroperoxidase (TPO) Inhibition, Simmons Lab (AID 2283750)
Procedure, shortened: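 Porcine thyroid microsomes (25 ug) in 200mM potassium phosphate, preincubated 30 s at 37C with compound (8 concentrations, 5 nM–87.5 uM) and 35mM guaiacol; 1mM H2O2 starts reaction. Absorbance change at 450nm over first 80 s; loss of signal versus DMSO, three replicates.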

[7] = ArunA_CellTiter_hNC: Viability Assessment in the ArunA Biomedical's Oris Neural Crest (hNC) Cell Migration Assay (AID 2283752)
Procedure, shortened: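 Cell titer was measured with the CellTiter Aqueous One reagent after 72 h of chemical dosing. Cells were H9-derived embryonic neural crest stem cells seeded on Matrigel, 60,000 per well, and given 16 h at 37C beforehand.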

[8] = ArunA_CellTiter_hNP: Viability Assessment in the ArunA Biomedical's Oris Neural Crest (hNC) Cell Migration Assay (AID 2283753)
Procedure, shortened: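 H9-derived hNP1 neuroprogenitors, 60,000/well on Matrigel, cultured 16 h, then 72 h chemical exposure in test medium. Cell titer via CellTiter Aqueous One; positive-direction fit vs DMSO.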

[9] = ArunA_Migration_hNC: ArunA Biomedical's Oris Neural Crest (hNC) Cell Migration Assay (AID 2283755)
Procedure, shortened: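 Human H9-derived neural crest stem cells, 60,000/well on Matrigel, 16 h at 37C, then 72 h chemical exposure after seeding-stopper removal. Migration into detection zone read as calcein-AM fluorescence (ex494/em517), relative to DMSO.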

[10] = ArunA_NOG_NucleusCount: ArunA Biomedical's Neurite Outgrowth (NOG) Assay for Nucleus Count (AID 2283756)
Procedure, shortened: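 Human H9-derived differentiated neurons were exposed for 48 h right after seeding. Hoechst-stained nuclei gated by size and intensity were counted by automated high-content imaging as viable neurons. Loss of signal vs DMSO.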

[11] = biological target: Luciferin 4-monooxygenase (Photinus pyralis) (UniProt P08659); assay: CCTE_Simmons_QuantiLum_inhib_2: CCTE's Firefly Luciferase Inhibition Assay, Simmons Lab (AID 2283767);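 for AC50: potency for inhibitors that lower luciferase luminescence relative to DMSO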
Procedure, shortened: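 Luminescence loss relative to DMSO vehicle defines inhibition; detection reagent containing 150 uM D-luciferin and 147 uM dATP (final, pH 7.8) is injected immediately before each read. Enzyme is preincubated with an 8-point titration (5 nM–87.5 uM final) for 30 min at 37C.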

[12] = CEETOX_H295R_MTT_cell_viability: Viability Assessment in the CeeTox HT-H295R MTT Assay (AID 2283718; active = hit-call score of the fitted dose curve at least 0.9, where 1 is the maximum; inactive = score below 0.9)
Procedure, shortened: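 H295R cells prestimulated 48 h with 10 uM forskolin, then exposed 48 h to test chemical (0.1% DMSO final). Viability by MTT (0.5 mg/ml, 4 h, 37 C), absorbance 570/650 nm; percent change versus DMSO, bidirectional fit.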

[13] = tested on: zebrafish Androgen Receptor (AR), gene 100005148; assay: ATG_zfAR_XSP1: Attagene TRANS-FACTORIAL Multi-Species (XSP1) HepG2 Assay for zebrafish Androgen Receptor (AR) (AID 2283771)
Procedure, shortened: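 HepG2 cells were transiently transfected with a zebrafish AR-GAL4 reporter system and partially stimulated with 3 nM 6-alpha-fluorotestosterone. Reporter mRNA was measured after 24 h dosing by RT-PCR with capillary electrophoresis, and gain-of-signal was fitted relative to DMSO.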

[14] = biological target: zebrafish Estrogen Receptor (ESR1), esr1 (gene 259252) (UniProt P57717); assay: ATG_zfER1_XSP1: Attagene TRANS-FACTORIAL Multi-Species (XSP1) HepG2 Assay for zebrafish Estrogen Receptor (ESR1) (AID 2283772)
Procedure, shortened: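 HepG2 cells were transiently transfected with multiplexed GAL4-UAS reporter units driven by chimeric NR-GAL4 proteins, dosed for 24 h with 3 nM 6-alpha-fluorotestosterone present, and reporter mRNA quantified by RT-PCR and capillary electrophoresis versus DMSO.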

[15] = ArunA_Migration_hNP: ArunA Biomedical's Oris Neuroprogenitor (hNP) Cell Migration Assay (AID 2283754)
Procedure, shortened: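 Human H9-derived hNP1 neuroprogenitors on Matrigel with LIF/bFGF, plated around seeding stoppers for 16 h at 37C; stoppers removed at start of 72 h chemical exposure. Calcein-AM staining, fluorescence 494/517 nm in detection zone; loss-of-signal vs DMSO; cytochalasin D control.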

[16] = ArunA_NOG_BranchPointsPerNeurite: ArunA Biomedical's Neurite Outgrowth (NOG) Assay for Branch Points Per Neurite (AID 2283759)
Procedure, shortened: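 Automated image analysis traced neurites (processes >10 um) from valid cell bodies after Hoechst and βIII-tubulin staining. hNN cells from H9 embryonic stem cells, 48 h exposure. Fitted bidirectionally against DMSO.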

Chain of Luciferin 4-monooxygenase (Photinus pyralis) (P08659 whole entry, looked up): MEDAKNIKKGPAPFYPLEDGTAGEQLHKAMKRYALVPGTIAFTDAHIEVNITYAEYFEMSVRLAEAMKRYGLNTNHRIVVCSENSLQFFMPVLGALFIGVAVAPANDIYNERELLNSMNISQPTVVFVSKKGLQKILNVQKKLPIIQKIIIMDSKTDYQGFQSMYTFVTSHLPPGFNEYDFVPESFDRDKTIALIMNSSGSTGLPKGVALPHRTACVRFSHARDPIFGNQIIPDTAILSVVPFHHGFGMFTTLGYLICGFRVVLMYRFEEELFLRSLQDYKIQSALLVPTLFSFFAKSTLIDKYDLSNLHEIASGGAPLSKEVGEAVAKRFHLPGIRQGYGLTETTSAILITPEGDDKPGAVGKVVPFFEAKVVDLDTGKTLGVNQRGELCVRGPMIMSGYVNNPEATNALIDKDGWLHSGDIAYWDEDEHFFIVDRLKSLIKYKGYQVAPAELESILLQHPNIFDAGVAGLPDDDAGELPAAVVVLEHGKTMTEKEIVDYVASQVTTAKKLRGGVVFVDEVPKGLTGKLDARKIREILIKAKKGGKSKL
Chain of zebrafish Estrogen Receptor (ESR1), esr1 (gene 259252) (P57717 whole entry, looked up, the tested form may be a part): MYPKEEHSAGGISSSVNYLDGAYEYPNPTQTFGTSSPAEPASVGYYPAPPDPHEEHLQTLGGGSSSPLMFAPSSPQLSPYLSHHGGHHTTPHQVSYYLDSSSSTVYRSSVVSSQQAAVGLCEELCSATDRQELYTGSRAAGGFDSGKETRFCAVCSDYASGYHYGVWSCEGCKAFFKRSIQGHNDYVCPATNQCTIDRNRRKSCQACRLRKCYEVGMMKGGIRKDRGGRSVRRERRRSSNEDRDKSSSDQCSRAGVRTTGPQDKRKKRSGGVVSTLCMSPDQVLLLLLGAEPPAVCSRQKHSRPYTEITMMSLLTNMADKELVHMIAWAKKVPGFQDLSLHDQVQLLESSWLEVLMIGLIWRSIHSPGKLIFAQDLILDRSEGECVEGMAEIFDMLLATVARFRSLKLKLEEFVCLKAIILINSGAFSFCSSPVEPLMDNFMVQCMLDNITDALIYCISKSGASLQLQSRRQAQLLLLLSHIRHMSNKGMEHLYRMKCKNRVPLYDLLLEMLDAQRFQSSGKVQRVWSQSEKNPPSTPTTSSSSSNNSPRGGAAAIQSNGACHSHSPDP

Compound: CCOC(=O)[C@H](C)Oc1ccc(Oc2nc3ccc(Cl)cc3o2)cc1
- outcome [1]: inactive

Compound: CCC(C)OC(=O)N1CCCCC1CCO (configuration not stated)
- outcome [1]: inactive
- outcome [2]: inactive

Compound: CCCOC(=O)NCCCN(C)C
- outcome [1]: inactive
- outcome [2]: inactive

Compound: N[C@@H](Cc1cc(I)c(Oc2ccc(O)c(I)c2)c(I)c1)C(=O)O
- outcome [3]: inactive
- outcome [4]: inactive
- outcome [5]: inactive
- AC50 [2]: 0.287 µM (active)
- AC50 [6]: 13.1 µM (active)
- AC50 [7]: 33 µM (active)
- outcome [8]: inactive
- AC50 [9]: 56.2 µM (active)
- outcome [10]: inactive
- outcome [11]: inactive

Compound: CCCCCCC(C)OC(=O)COc1nc(F)c(Cl)c(N)c1Cl (configuration not stated)
- outcome [1]: inactive
- outcome [2]: inactive

Compound: CCOC(=O)C(C)Oc1ccc(Oc2nc3ccc(Cl)cc3o2)cc1 (configuration not stated)
- outcome [1]: inactive
- outcome [2]: inactive
- AC50 [11]: 71.3 µM (active)

Compound: COCCO
- outcome [1]: inactive
- outcome [2]: inactive

Compound: CCCCC(CC)CN1C(=O)C2C3C=CC(C3)C2C1=O (configuration not stated)
- outcome [1]: inactive
- outcome [12]: inactive
- outcome [2]: inactive
- outcome [13]: inactive
- outcome [14]: inactive

Compound: O=C(c1ccccc1)C1CCCCC1
- outcome [2]: inactive

Compound: C#C[C@]1(O)CC[C@H]2[C@@H]3CCC4=CC(=O)CC[C@@H]4[C@H]3CC[C@@]21CC
- outcome [12]: inactive
- outcome [2]: inactive
- AC50 [13]: 1.12 nM (active) and 0.357 nM (active)
- outcome [14]: inactive

Compound: CCCCOC(=O)C(C)Oc1ccc(Oc2ccc(C(F)(F)F)cn2)cc1 (configuration not stated)
- outcome [3]: inactive
- outcome [4]: inactive
- outcome [5]: inactive
- outcome [2]: inactive

Compound: CC(C)CCCCCCc1ccc(O)cc1
- AC50 [3]: 73.4 µM (active)
- AC50 [4]: 70 µM (active)
- AC50 [5]: 75.7 µM (active)
- outcome [2]: inactive
- AC50 [7]: 5.59 µM (active)
- AC50 [8]: 9.76 µM (active)
- AC50 [15]: 17 µM (active)
- AC50 [9]: 4.41 µM (active)
- outcome [16]: inactive
- outcome [11]: inactive
- AC50 [14]: 2.68 µM (active)
